Hit rate of the full screen: of about 2,300 compounds, about 1,400 (61%) were called active. Inconclusive results (about 29%) are left out. Calls follow the shape of the dose curve; as a rule, active = well fitted inhibition curve with a large enough effect; inconclusive = small, poorly fitted or top-dose-only effect, or effect the other way; inactive = no such curve, though single readings can be large or run the other way. So high a share suggests a set chosen from earlier hits. Some of the results follow. Square brackets hold non-standard residues; d marks the D form. Peptide text beside a SMILES is read from it. * marks the point of attachment. ξ: configuration not given here. ξF = NC(Cc1ccccc1)C(=O)O; Cbz = O=C(OCc1ccccc1)*
Assay: Confirmation screen for delayed death inhibitors of the malarial parasite plastid, 96 hour incubation; also: nearly all actives have a fitted effect of over 60% in size
Settings: P. falciparum luciferase growth in erythrocytes; series mostly up to 28.7 µM
How it was run: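 Two-generation (96 h, 37 C) exposure of P. falciparum carrying an integrated firefly luciferase reporter in erythrocytes, 0.1% parasitemia and 2% hematocrit final, Albumax-supplemented RPMI. Luminescence decrease measures growth inhibition.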
Potency is read from the fitted curve at half-maximal effect.

Row | SMILES | Potency
1 | Cc1c(Cc2ccccc2)c(=O)oc2cc(OC(C)C(=O)NCC3CCC(C(=O)O)CC3)c(Cl)cc12 (centres undefined) | 10 µM (active)
2 | CCOC(=O)c1ccc(Nc2nc(=O)c3cccnc3s2)cc1 | inactive
3 | CC(=O)/C=C/c1ccccc1Oc1c(F)c(F)nc(F)c1F | 3.16 µM (active)
4 | CCC1=C/C(=C/c2sc3ccccc3[n+]2CC)CC(C)(C)C1 | 0.355 µM (active)
5 | COc1ccccc1N1CC(O)=C(c2nc3ccccc3s2)C1=N | 11.2 µM (active)
6 | O=C(c1ccc2c(c1)N(Cc1cccc(Cl)c1)C(=O)c1ccccc1S2(=O)=O)N1CCN(c2ccccn2)CC1 | 2.82 µM (active)
7 | COc1ccccc1-n1c(=S)[nH]c2c(sc(=S)n2-c2ccc(C)cc2C)c1=O | 3.16 µM (active)
8 | COc1ccccc1N(Cc1ccccc1)S(=O)(=O)c1cccc(C(=O)Nc2ccccn2)c1 | 7.08 µM (active)
9 | COc1ccc2nc3cc(Cl)ccc3c(Nc3cc(C(C)C)c(O)cc3C)c2c1 | 0.0251 µM (active)
10 | CCOC(=O)c1cnc2c(C)c(Cl)ccc2c1NCCCN1CCOCC1 | 0.282 µM (active)
11 | CCOCCCn1c(C)nc2c(c1=O)c1nc3ccccc3nc1n2CCC1=CCCCC1 | 3.16 µM (active)
12 | COc1ccc(NC2=C(NC(C)=O)C(=O)c3ccccc3C2=O)cc1 | 3.16 µM (active)
13 | CC(C)(C)n1nnnc1C(c1ccc2ncccc2c1)N1CCSCC1 (centres undefined) | 11.2 µM (active)
14 | O=C(CCl)Nc1cccc(Oc2cnccn2)c1 | 3.55 µM (active)
15 | O=C(/C=C/c1cccs1)Nc1sc2c(c1C(=O)O)CCCC2 | inactive
16 | O=C(CSc1nnc(NC(=O)c2ccccc2[N+](=O)[O-])s1)NCC1CCCO1 (centres undefined) | 14.1 µM (active)
17 | Cc1ccc(-n2c(SCC(=O)Nc3ncc(Cl)cc3Cl)nc3ccccc32)cc1 | 11.2 µM (active)
18 | O=C(CN1C(=O)/C(=C/c2ccc(F)cc2)SC1=S)N1CCN(CCc2ccccn2)CC1 | 15.8 µM (active)
19 | COc1ccc2c(ccc[n+]2CC(=O)c2ccccc2)c1 | 14.1 µM (active)
20 | Cc1c(/C=N/NC(=O)c2cccs2)c2ccccc2n1Cc1ccccc1Cl | 3.16 µM (active)
21 | Nc1nc(CCl)nc(N(c2ccccc2)c2ccccc2)n1 | 1.41 µM (active)
22 | CC(C)CC1NC(=S)N(Cc2ccccc2)C1=O (centres undefined) | 3.98 µM (active)
23 | Cc1ccc(S(=O)(=O)N2CCC(C(=O)Nc3ccc(S(=O)(=O)N4CCCC4)cc3)CC2)cc1C | 7.08 µM (active)
24 | Fc1cccc(CNc2ncnc3ccc(-c4ccc5c(c4)OCO5)cc23)c1 | 4.47 µM (active)
25 | O=C(CSc1nc2ccccc2c(=O)n1Cc1ccc(C(=O)NC2CC2)cc1)NCc1ccco1 | 7.08 µM (active)
26 | CCC1CCCCN1CCCNC(=O)CNC(=O)c1nn(-c2ccc(OC)c(Cl)c2)c(=O)c2ccccc12 (centres undefined) | 6.31 µM (active)
27 | COC(=O)c1cn(C)c2ccc(S(=O)(=O)N3CCCC3)cc2c1=O | inactive

Row | SMILES | Potency
28 | CC[n+]1ccccc1/C=C/c1ccc(N(C)C)cc1 | 1.58 µM (active)
29 | O=[N+]([O-])c1ccc(-c2c(-c3ccccc3)ncc3ccc(F)cc23)cc1 | 12.6 µM (active)
30 | OC1(c2cccs2)CN(c2ccc(Br)cc2)C2=[N+]1CCCS2 (centres undefined) | 8.91 µM (active)
31 | COc1ccc(CNn2c(-c3ccccc3F)nc3ccccc3c2=O)cc1OC | 5.01 µM (active)
32 | COc1cccc(NC(C)C(=O)Nc2cc([N+](=O)[O-])ccc2Cl)c1 (centres undefined) | 3.16 µM (active)
33 | CC(C)N(C(=O)CSc1nnc(-c2ccc3c(c2)OCO3)n1C)C(C)C | 10 µM (active)
34 | CCN(CC)CCC[C@H](C)Nc1c2ccc(Cl)cc2nc2ccc(OC)cc12 | 0.224 µM (active)
35 | COc1ccccc1OCC(=O)NNc1c2ccccc2nc2ccccc12 | 5.01 µM (active)
36 | CCCCNC(=O)c1onc(CSc2ccccc2C)c1C(=O)O | inactive
37 | Cc1ccc(S(=O)(=O)Nc2cccc3cccnc23)cc1 | 5.62 µM (active)
38 | CCOC(=O)C1CCCN(Cc2ccc(OCc3ccccc3)c(OC)c2)C1 (centres undefined) | 10 µM (active)
39 | Cn1cc([N+](=O)[O-])c(C(=O)Nc2nccs2)n1 | inactive
40 | O=C(CCN1C(=O)/C(=C/c2ccccc2)SC1=S)N[C@@H](CO)Cc1ccccc1 | 12.6 µM (active)
41 | NC(=O)c1ccc(NC(=O)C#Cc2ccccc2)cc1 | 1 µM (active)
42 | CC1CN(c2nc(-c3ccc(Br)cc3)nnc2-c2ccccc2)CC(C)N1 (centres undefined) | 2.82 µM (active)
43 | O=C(CSc1c2c(nc3ccc(Cl)cc13)CCCC2)NCCCN1CCOCC1 | 10 µM (active)
44 | O=S1(=O)C=C(Sc2nnc(-c3ccccc3)o2)c2ccccc21 | 14.1 µM (active)
45 | COc1ccc(NC(=O)NC2CCCc3ccccc32)c(OC)c1 (centres undefined) | 6.31 µM (active)
46 | CCC(=O)Nc1ccc(C(=O)Cn2ncc(Cl)c(Cl)c2=O)cc1 | 15.8 µM (active)
47 | CCOC(=O)CNC(=O)C(Cc1ccccc1)NC(=O)OCc1ccccc1 (centres undefined) (Cbz-[ξF]-Gly-OEt) | inactive
48 | CCOC(=O)NC(=O)COC(=O)c1ccc(O)cc1 | inactive
49 | S=c1[nH]nc(-c2ccccc2)n1/N=C/c1ccc(-c2ccccc2Cl)o1 | inactive
50 | CCn1c2ccccc2c2c3ncc4cccn4c3ccc21 | 14.1 µM (active)
51 | Cc1ccc(C(=O)NCCc2nnc3ccc(SCC(=O)NCc4ccc(F)cc4)nn23)cc1 | 7.94 µM (active)
52 | COc1cccc(/C=C2\SC(N3CCCC(C)C3)=NC2=O)c1OC (centres undefined) | 11.2 µM (active)
53 | CCCCSc1nnc(-c2cc3c(C(F)(F)F)nn(C)c3s2)n1C | 10 µM (active)
54 | Cc1[nH]c(=O)[nH]c(=O)c1S(=O)(=O)N1CCCC(C(=O)N2CCN(c3cccc(C(F)(F)F)c3)CC2)C1 (centres undefined) | 8.91 µM (active)
